Screening results (PubChem BioAssay)
WRN helicase inh = inhibitors of human WRN helicase; WRN helicase unwinding, fluorescent forked duplex, kinetic; Q14191; AID 651768; 360,000 tested, 0.46% active; Potency, µM (top dose mostly 114 µM), for the others: top-dose activity change, negative = inhibition, actives largely listed as inhibitors; further: on the % scale 0 is the no-effect control and ±100 the full control effect; nearly all actives have a fitted effect of over 55% in size
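Enzyme (20 nM final) and test compound sit together 15 min at room temperature before substrate addition. Substrate is a single-forked duplex oligonucleotide (100 nM) labelled with fluorophore and quencher, with 2 mM ATP; helicase unwinding raises red fluorescence, read kinetically.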
FEN1 inh = human FEN1 inhibition; P39748; Recombinant FEN1 flap cleavage, fluorescence, 15 min; Potency, µM (series often up to 114 µM), for inactives: at the highest dose activity change, negative = inhibition, hits mostly inhibitors; 390,000 tested, 0.35% active; AID 588795; further: on the % scale 0 is the no-effect control and ±100 the full control effect; nearly all actives have a fitted effect of over 65% in size
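Nuclease activity of 10 nM FEN1 was measured after 15 min of room-temperature exposure to titrated compounds, by adding 50 nM flap substrate and reading plates at 0 and 15 min.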
Pol kappa inh = blocks human DNA polymerase kappa activity; 400,000 tested, 0.53% active; purified Pol kappa, fluorescent DNA synthesis assay, 10 min; Potency, µM (highest dose often 107 µM), for inactives: top-dose activity, negative = inhibition, hits mostly inhibitors; Q9UBT6; further: on the % scale 0 is the no-effect control and ±100 the full control effect
Target sequence (Q9UBT6 whole entry, looked up): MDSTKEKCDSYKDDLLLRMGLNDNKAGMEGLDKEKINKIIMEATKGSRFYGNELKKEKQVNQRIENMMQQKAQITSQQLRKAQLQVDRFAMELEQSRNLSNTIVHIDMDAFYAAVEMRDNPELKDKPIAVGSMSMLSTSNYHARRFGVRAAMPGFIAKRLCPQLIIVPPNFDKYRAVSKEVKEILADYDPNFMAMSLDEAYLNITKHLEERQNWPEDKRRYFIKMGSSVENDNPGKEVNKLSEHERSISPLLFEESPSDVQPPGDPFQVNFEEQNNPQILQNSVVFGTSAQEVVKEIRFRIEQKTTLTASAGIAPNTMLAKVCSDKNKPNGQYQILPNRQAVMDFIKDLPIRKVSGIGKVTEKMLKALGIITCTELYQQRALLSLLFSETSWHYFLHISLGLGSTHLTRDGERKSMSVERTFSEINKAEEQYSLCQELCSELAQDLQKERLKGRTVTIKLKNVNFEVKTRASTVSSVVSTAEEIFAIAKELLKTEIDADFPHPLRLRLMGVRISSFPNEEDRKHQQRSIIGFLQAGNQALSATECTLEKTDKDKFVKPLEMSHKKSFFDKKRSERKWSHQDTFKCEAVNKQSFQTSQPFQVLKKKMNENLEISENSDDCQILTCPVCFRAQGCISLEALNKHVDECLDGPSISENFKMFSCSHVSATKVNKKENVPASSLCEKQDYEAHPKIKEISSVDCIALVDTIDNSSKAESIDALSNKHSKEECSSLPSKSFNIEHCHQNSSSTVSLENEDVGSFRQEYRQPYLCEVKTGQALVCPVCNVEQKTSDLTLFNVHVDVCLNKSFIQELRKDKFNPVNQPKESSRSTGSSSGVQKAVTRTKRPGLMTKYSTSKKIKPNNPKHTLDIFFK
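Enzyme at 10 nM met test compounds for 15 min at room temperature. Substrate addition (50 nM final) began the reaction, which was monitored by fluorescence at 0 and 10 min.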
Pol eta inh = DNA polymerase eta (human) inhibition; Q9Y253; recombinant Pol eta, fluorescent DNA replication assay; Potency, µM (series often up to 114 µM), without a hit: at the top dose activity change, negative = inhibition, usual class: inhibitors; 390,000 tested, 1.2% active; further: on the % scale 0 is the no-effect control and ±100 the full control effect
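Fluorescent replication assay: 50 nM final substrate added after a 15 min room-temperature compound preincubation with 10 nM enzyme. Signal taken at 0 min and again at 10 min.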
Pol beta inh = blocks human DNA polymerase beta activity | P06746 | Pol beta primer extension/strand displacement, fluorescence kinetic | Potency, µM (top dose mostly 114 µM), for the others: at the highest dose activity change, negative = inhibition, usual class: inhibitors | 340,000 tested, 1.3% active | AID 485314; further: on the % scale 0 is the no-effect control and ±100 the full control effect
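Preincubation: enzyme (10 nM) with compound, 15 min, RT. Reaction: substrate added to 50 nM final. Reads: 0 and 10 min. Analysis: normalized, Hill fit.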
Pol iota inh = DNA polymerase iota (human) inhibition; Potency, µM (top dose mostly 115 µM), for inactives: at the highest dose activity, negative = inhibition, most hits filed as inhibitors; Q9UNA4; Pol iota fluorescent replication assay, 10 min; 390,000 tested, 1% active; AID 588590
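Pol iota at 10 nM preincubated 15 min with compounds at room temperature; reaction started with fluorescent substrate, 50 nM final. Fluorescence read kinetically at 0 and 10 min; buffer-only wells as negative control.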
Starred values were filed as active, the others as inactive; u = inconclusive; x = not tested or not shown; ! = a repeat was not active; [ ] = another dose, or the depositor's remark. Compounds with a hit are over-represented: about 2.4% of the library has one in this group of screens. The call rests on the fitted dose curve; in most records, active means well fitted curve in the direction sought with a large enough effect; inconclusive means small, poorly fitted or top-dose-only effect, or another doubt; inactive means no such curve, though single readings can be large; an effect the other way counts as inactive or inconclusive. Potency means the concentration at half of the fitted maximal effect.

SMILES	WRN helicase inh	FEN1 inh	Pol kappa inh	Pol eta inh	Pol beta inh	Pol iota inh
CCCC(C)NC(=O)c1c2c(nc3ccccc13)CCC2 (stereo not drawn)	-3%[11.6 µM]	-1%	u	u	18µM*	u
Cc1c(OCC(=O)NC(Cc2ccc(Cl)cc2)C(=O)O)ccc2c1oc(=O)c1ccccc12 (stereo not drawn)	0%[11.6 µM]	u	-17%	50µM*	0%	5%
Cc1ccc2oc(C(=O)Nc3c(C(=O)Nc4ccccc4)oc4ccccc34)cc(=O)c2c1	x	0%	3%	2%	30%	30%
c1ccc(CNc2ncnc3nc(N4CCOCC4)[nH]c23)cc1	x	u	7%	x	x	6%
O=S(=O)(Nc1ccc(Cl)cc1NS(=O)(=O)c1ccccc1)c1ccccc1	-10%	-4%	-1%	-7%	x	u
CC(=O)OCC(NC(=O)C(CCCCNC(=O)OCc1ccccc1)NC(=O)OC(C)(C)C)C1OC(n2cc(F)c(=O)[nH]c2=O)C(OC(C)=O)C1OC(C)=O (stereo not drawn)	x	-5%	-3%	x	x	10%
C=CCN(CC=C)c1ccc(/C=C/c2ccnc3ccccc23)cc1	x	-17%	-18%	x	x	-5%
COc1ccc(N=Cc2oc3ccc4ccccc4c3c2O)cc1	-15%[11.6 µM]	-19%	-29%	-27%	11µM*	u
O=C(NC1CCCCC1)c1ccc(CSc2nc3cccnc3n2Cc2cccc(F)c2)cc1	x	14%	-14%	-23%	-30%	39%
CC(C)(C)c1csc(NC(=O)Cc2cccs2)n1	-14%	1%	-16%	-28%	22µM*	72%
C=CCN1CC(C(=O)N(CCCN(C)C)C(=O)NCC)CC2c3cccc4[nH]cc(c34)CC21 (stereo not drawn)	x	x	0%[19.4 µM]	x	x	x
N#C/C(=C\c1ccc(O)c(O)c1)C(=O)Nc1ccccc1	u	u	u	13µM*!	-2%[57.1 µM]	56µM*
COC(=O)c1ccc2c(c1)N(CC(=O)Nc1cccc(C(F)(F)F)c1)C(=O)c1ccccc1S2	x	-5%	-1%[60.1 µM]	-8%	16%	11%
C(/Oc1ccccc1)=C1\Nn2c(nnc2-c2cc(-c3ccccc3)n[nH]2)S1	x	1%	-15%	x	x	5%
COc1cccc(N2CCN(C(=O)c3ccc(CS(=O)c4cccc(Cl)c4)o3)CC2)c1 (stereo not drawn)	x	-5%	-13%	-22%	-8%	21%
CCOc1ccccc1CNCc1cccn1-c1nnc(N2CCN(c3ccccc3)CC2)s1	x	4%	-6%	-19%	-1%	-3%
O=C(O)c1ccc(C2Nc3ccccc3-c3nnc(SCc4ccc(Cl)cc4)nc3O2)cc1 (stereo not drawn)	x	-4%	u	-28%	25µM*	u
O=C(Nc1cccc(F)c1)N1CCCC2(CCN(C(=O)c3ccncc3)CC2)C1	x	x	0%[60.1 µM]	x	x	x
O=C(O)c1cc(N/N=C/c2c(O)ccc3ccccc23)ccc1Cl	-22%[11.6 µM]	u	u	u	79µM*	u
COCc1cc(O)c(O)c(O)c1-c1c(COC)cc(O)c(O)c1O	x	1.6µM*	0.21µM*	x	x	2.8µM*
CC1CC(C)CN(C(=O)c2cccc(S(=O)(=O)Nc3cc(C(F)(F)F)ccc3Cl)c2)C1 (stereo not drawn)	-36%	-32%	-21%	-28%	56µM*	14%
O=C(c1nnsc1S(=O)c1ccc(Cl)cc1)N1CCOCC1 (stereo not drawn)	25µM*	-15%	-3%	2%	4%	u
CCOC(=O)C1=C(C)N=c2s/c(=C/c3ccccc3)c(=O)n2C1c1ccc(OC)c(OC)c1 (stereo not drawn)	15%	-7%	-4%	-14%	28%	14%
O=C(CCCOc1ccc(Cl)cc1Cl)N1CCc2ccccc2C1	-20%	-12%	-6%	-16%	-1%	-17%
CCN(CC)C(=O)CC(c1ccc(N(C)C)cc1)c1c(OC)cc(OC)c2ccc(=O)oc12 (stereo not drawn)	8%	-22%	-9%	0%	-1%	u
O=C(O)c1ccc2[nH]c3c(c2c1)CSCC3	-25%	7%	u	8.9µM*	u	-18%
O=C(CSc1ncnc2c1oc1ccccc12)NCc1ccco1	-13%[57.1 µM]	-15%	-15%	-16%	32µM*	u
COc1ccc(C(=O)COC(=O)c2cc([N+](=O)[O-])ccc2N2CCOCC2)c(OC)c1	4%[11.6 µM]	-3%	-17%	u	x	79µM*
CCCCCCCCCCCCCCCCCCc1ccc(C(=O)/C=C\C(=O)O)cc1	x	x	13µM*	x	x	x
